# Test results published in PubChem BioAssay (EPA / NIEHS).
# “And” between values parts separate entries of the source, which are not always exact repeats. Equal values may be shown once. More than one record can exist for a structure, and the calls need not agree. The source made the active and inactive calls. How the source made its calls: active means hit-call score of the fitted dose curve at least 0.9, where 1 is the maximum; inactive means score below 0.9.
# Experiment: ATG_M_32_CIS: Attagene CIS-FACTORIAL HepG2 Assay for M32 Transcription Factor (Internal Marker) (AID 2282949);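 further: background control marker of the multiplexed CIS panel rather than a real target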
# Details: HepG2 Attagene cis-factorial M32 reporter, mRNA; actives raise or lower the signal
# Protocol: ATG_CIS is a cell-based, multiplexed-readout assay that uses HepG2, a human liver cell line, with measurements taken at 24 hours after chemical dosing in a 24-well plate.ATG_M_32_CIS is one of 52 assay component(s) measured or calculated from the ATG_CIS assay. It is designed to make measurements of mRNA induction, a form of inducible reporter, as detected with fluorescence intensity signals by Reverse transcription polymerase chain reaction (RT-PCR) and Capillary electrophoresis technology.Data from the assay component ATG_M_32_CIS was analyzed into 1 assay endpoint. This assay endpoint, ATG_M_32_CIS, was analyzed with bidirectional fitting relative to DMSO as the negative control and baseline of activity. Using a type of inducible reporter, measures of mRNA for gain or loss-of-signal activity can be used to understand the background control at the transcription factor-level as they relate to the gene . Furthermore, this assay endpoint can be referred to as a secondary readout, because this assay has produced multiple assay endpoints where this one serves a background control function. To generalize the intended target to other relatable targets, this assay endpoint is annotated to the background measurement intended target family, where the subfamily is internal marker.
# Human liver HepG2 cells are transiently transfected with multiple reporter transcription units (MRTUs) in 6-well plates using FuGene 6 reagent (Roche; 3 ml FuGene/1 mg DNA). The MRTU constructs are regulated by a cis-regulating element (promoter). […] A major difference between the CIS and TRANS system is that in CIS activities of endogenous TFs are measured, whereas the TRANS assay evaluates changes in activities of exogenous, chimeric NR-Gal4 proteins. […] At the end of 24 hour incubation, total RNA was isolated using TriZol reagent (Invitrogen). The isolated RNA is then reverse-transcribed using oligo(dT) primer and Mo-MLV reverse transcriptase (Invitrogen) with DNAse I (Ambion) treatment for 30 min. The one-tenth of the produced cDNA was amplified by PCR using Taq DNA polymerase (Invitrogen) and two reporter sequence-specific primers. The PCR products were fluorescently labeled by primer extension with 6-arboxyfluorescein (6-FAM) 5'-labeled reporter sequence-specific primer (2 min at 95 C, 20 s at 68 C and 10 min at 72 C) and these products were digested with 5U of HpaI (New England Biolabs) for 2h at 37 C. The fragments were purified using Qiaquick PCR columns (Qiagen), analyzed on an ABI 3130xL genetic analyzer (Applied Biosystems) with peak positions identified by using a set of X-rhodamine (ROX)-labeled MapMarker1000 molecular weight standards (BioVentures). The raw capillary electrophoresis data was processed using Attagraph software (Attagene).
SMILES,outcome,AC50
CCN(CC)C(=O)c1cccc(C)c1,inactive,–
CN(C)C(=O)Nc1ccc(Cl)c(Cl)c1,inactive,–
c1ccc(Nc2ccccc2)cc1,inactive,–
Oc1ccc(C(c2ccc(O)cc2)C(Cl)(Cl)Cl)cc1,inactive,–
CCN(Cc1c(F)cccc1Cl)c1c([N+](=O)[O-])cc(C(F)(F)F)cc1[N+](=O)[O-],inactive,–
CC1(C)C(C=C(Cl)Cl)C1C(=O)OCc1cccc(Oc2ccccc2)c1 (stereo not given),inactive,–
CSC(=O)c1cccc2nnsc12,inactive,–
CC(C)CCCCCCc1ccc(O)cc1,inactive,18 µM (active) and 17.2 µM (active)
CCSC(=O)N(CC(C)C)CC(C)C,inactive,–
COC(=O)c1c(Cl)nn(C)c1S(=O)(=O)NC(=O)Nc1nc(OC)cc(OC)n1,inactive,–
CCCOC(=O)NCCCN(C)C,inactive,–
CCOC(=O)c1ccc(O)cc1,inactive,–
CCOC(=O)COc1cc(-n2ncc(C(F)(F)F)c(C)c2=O)c(F)cc1Cl,inactive,–
O=C(Nc1ccc([N+](=O)[O-])cc1Cl)c1cc(Cl)ccc1O,inactive,–
COC(=O)c1ccc(I)cc1S(=O)(=O)NC(=O)Nc1nc(C)nc(OC)n1,inactive,–
CC(C)(c1ccc(O)cc1)c1ccc(O)cc1,inactive,–
CCCCCCC(C)OC(=O)COc1nc(F)c(Cl)c(N)c1Cl (stereo not given),inactive,–
c1ccc2[nH]c(-c3cscn3)nc2c1,inactive,–
C#CCOC(=O)[C@@H](C)Oc1ccc(Oc2ncc(Cl)cc2F)cc1,inactive,–
CCOC(=O)C(C)Oc1ccc(Oc2cnc3cc(Cl)ccc3n2)cc1 (stereo not given),inactive,–

SMILES,outcome,AC50
CC(=O)S[C@@H]1CC2=CC(=O)CC[C@]2(C)[C@H]2CC[C@@]3(C)[C@@H](CC[C@@]34CCC(=O)O4)[C@H]12,inactive,–
CC(C)(C)[C@@H](O)[C@@H](Cc1ccc(Cl)cc1)n1cncn1,inactive,–
COC(=O)c1cccc(C)c1S(=O)(=O)NC(=O)Nc1nc(OCC(F)(F)F)nc(N(C)C)n1,inactive,–
CCCCCOC(=O)COc1cc(N2C(=O)C3=C(CCCC3)C2=O)c(F)cc1Cl,inactive,–
COC(=O)c1ccccc1C(=O)O,inactive,–
COC(=O)c1ccccc1S(=O)(=O)NC(=O)Nc1nc(OC(F)F)cc(OC(F)F)n1,inactive,–
O=C(c1ccccc1)C1CCCCC1,inactive,–
CC(=O)[C@H]1CC[C@H]2[C@@H]3CCC4=CC(=O)CC[C@]4(C)[C@H]3CC[C@]12C,inactive,–
N#CSCSc1nc2ccccc2s1,inactive,–
Cc1nn(C)c(Oc2ccccc2)c1C=NOCc1ccc(C(=O)OC(C)(C)C)cc1,inactive,–
CCC(C)OC(=O)N1CCCCC1CCO (stereo not given),inactive,–
CCCCOC(=O)[C@@H](C)Oc1ccc(Oc2ccc(C(F)(F)F)cn2)cc1,inactive,–
COc1c(Cl)ccc(Cl)c1C(=O)O,inactive,–
CCCCC(CC)CN1C(=O)C2C3C=CC(C3)C2C1=O (stereo not given),inactive,–
OB(O)O,inactive,–
CCCCC(CC)COC(=O)c1ccccc1C(=O)O (stereo not given),inactive,–
S=C([S-])NCCNC(=S)[S-].[Mn+2],inactive,–
CCCCOCCOCCOCc1cc2c(cc1CCC)OCO2,inactive,–
S=C(S)NCCNC(=S)S.[Mn+2].[S-]C([S-])=NCCN=C([S-])[S-].[Zn+2],inactive,–
